The nature of test [1]: compound effects on differentiated 3T3-L1 adipocyte viability – cell-based, 3T3-L1 adipocytes, calcein-AM fluorescence, 48 h, basal, profiling panel (AID 1163). The note with it: 3T3-L1 adipocytes viability, higher = more signal.
The nature of test [2]: compound effects on hepatocellular carcinoma cell viability – HepG2, calcein-AM fluorescence, 48 h, basal, profiling panel (AID 1164). The note with it: higher = more signal.
Test [3] can be described thus: compound effects on multiple myeloma cell viability – MM1S, calcein-AM fluorescence, 48 h, basal, profiling panel (AID 1165). As to conditions: higher = more signal.
A short description of test [4]: calcein-AM signal in unstimulated myeloma cells – cell-based, calcein-AM fluorescence, 48 h, PK04 Diversity Set, profiling panel (AID 1166).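 Further: cells grown under basal conditions without added stimulus.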 As to conditions: RPMI8226 myeloma viability, higher = more signal.
A short description of test [5]: JC-1 mitochondrial signal, unstimulated HepG2 cells – cell-based, JC-1 fluorescence, 24 h, 100 nL compound, profiling panel (AID 1167). The note with it: HepG2 mitochondrial potential, higher = more signal.
A short description of test [6]: JC-1 mitochondrial signal, unstimulated adipocytes – cell-based, JC-1 fluorescence, 3T3-L1 adipocytes, 24 h, 100 nL compound, profiling panel (AID 1168). As to conditions: JC-1 mitochondrial fluorescence, higher = more signal, called active from +8 up or from −8 down.
Test [7] in a line: JC-1 mitochondrial signal, unstimulated myeloma cells – cell-based, JC-1 fluorescence, RPMI8226, 24 h, 100 nL compound, profiling panel (AID 1169). As to conditions: JC-1 mitochondrial potential fluorescence, higher = more signal.
Test [8] in a line: JC-1 mitochondrial signal, unstimulated MM1S myeloma – cell-based, JC-1 fluorescence, 24 h, 100 nL compound, profiling panel (AID 1170). As to conditions: MM1S mitochondrial potential, higher = more signal.
Test [9] in a line: resazurin metabolic signal in A549 cells – cell-based, resazurin fluorescence, 24 h, PK04 Diversity Set, profiling panel (AID 1171). The note with it: A549 viability, higher = more signal, called active from +8 up or from −8 down.
The nature of test [10]: resazurin metabolic signal in HepG2 cells – cell-based, resazurin fluorescence, 24 h, PK04 Diversity Set, profiling panel (AID 1172). As to conditions: HepG2 viability, higher = more signal.
Test [11] can be described thus: budding yeast growth changes without added modifier – OD600, strain BY4716, 24 h, basal condition, primary screen (AID 1173). The note with it: S. cerevisiae BY4716 growth, OD600, 24 h; higher = more signal, called active from +8 up or from −8 down.
The nature of test [12]: viability profiling in MM1S myeloma cells – cell-based, resazurin fluorescence, basal, 24 h, PK04 Diversity Set, profiling panel (AID 1174). The note with it: higher = more signal, called active from +8 up or from −8 down.
Test [13] addresses Dihydroorotate dehydrogenase (quinone), mitochondrial (Plasmodium falciparum (isolate 3D7)) (UniProt Q08210). Briefly: inhibition of P. falciparum DHODH – biochemical, C-terminal His tag, absorbance 600 nm, primary screen (AID 1175).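 Further: recombinant parasite enzyme with a five histidine tag at its C terminus.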 The note with it: PfDHODH enzyme, DCIP absorbance 600 nm; higher = more signal, called active from +8 up or from −8 down.
A short description of test [14]: growth modulation of vineyard yeast isolate – strain RM11-1a, OD600, basal, 24 h, primary screen (AID 1177).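 Further: cultures grown under basal conditions with no added stressor.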 As to conditions: S. cerevisiae RM11-1a growth, OD600, 24 h; higher = more signal, called active from +8 up or from −8 down.
A short description of test [15]: growth of efflux-deficient E. coli DRC39 – strain DRC39, OD650, 24 h, E. coli filamentation inducers, primary screen (AID 1178).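 Further: growth measured as culture turbidity by optical density at 650 nm.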 As to conditions: E. coli DRC39 acrAB, higher = more signal, called active from +8 up or from −8 down.
Test [16] in a line: growth of efflux-deficient E. coli DRC39 – strain DRC39, OD650, 48 h, E. coli filamentation inducers, primary screen (AID 1179).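 Further: screen aims at cell division blockers that make cells filament.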 As to conditions: E. coli DRC39 delta-acrAB growth, higher = more signal, called active from +8 up or from −8 down.
Test [17] can be described thus: viability profiling in RPMI8226 myeloma cells – cell-based, resazurin fluorescence, basal, 24 h, PK04 Diversity Set, profiling panel (AID 1180).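 Further: RPMI8826 multiple myeloma cell line at 5000 cells per well.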 The note with it: higher = more signal.
Test [18] has as its target E3 ubiquitin-protein ligase XIAP (Homo sapiens) (UniProt P98170). Briefly: small molecules binding XIAP protein – biophysical, small-molecule microarray, fluorescence 635 nm, primary screen (AID 1181).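 Further: score merges 667 nm emission and signal to noise over triplicate slides.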 The note with it: higher = more signal.
For test [19], the system named is XIP peptide (Xip251-270) binding. Briefly: XIP fragment 251-270 binding compounds – biochemical, small-molecule microarray, fluorescence 635/667 nm, 0.1 µg/mL protein, primary screen (AID 1182). As to conditions: fluorescent protein binding, 635 nm, higher = more signal, called active from +8 up or from −8 down.
A further test has as its system XIP peptide (Xip251-270). Briefly: compounds binding XIP fragment 251-270 – biochemical, small-molecule microarray, fluorescence 635/667 nm, 0.5 µg/mL protein, primary screen (AID 1183). The note with it: fluorescence 635 nm, higher = more signal.

Activity calls are given as the source filed them.

E3 ubiquitin-protein ligase XIAP (Homo sapiens), sequence (P98170 whole entry, looked up, the tested form may be a part): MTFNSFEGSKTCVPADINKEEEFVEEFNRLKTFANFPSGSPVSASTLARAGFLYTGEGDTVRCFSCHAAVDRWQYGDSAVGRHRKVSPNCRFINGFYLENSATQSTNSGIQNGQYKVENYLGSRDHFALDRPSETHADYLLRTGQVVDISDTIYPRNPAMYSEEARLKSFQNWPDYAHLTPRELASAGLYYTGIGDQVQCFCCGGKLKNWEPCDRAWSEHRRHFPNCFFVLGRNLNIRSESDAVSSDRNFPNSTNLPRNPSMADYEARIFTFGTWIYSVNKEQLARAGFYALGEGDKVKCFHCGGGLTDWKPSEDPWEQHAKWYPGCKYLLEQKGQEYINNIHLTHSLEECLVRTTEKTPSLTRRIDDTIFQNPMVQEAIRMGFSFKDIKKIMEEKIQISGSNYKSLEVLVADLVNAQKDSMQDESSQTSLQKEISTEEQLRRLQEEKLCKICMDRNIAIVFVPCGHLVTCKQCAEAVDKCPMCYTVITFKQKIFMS
Dihydroorotate dehydrogenase (quinone), mitochondrial (Plasmodium falciparum (isolate 3D7)), sequence (Q08210 whole entry, looked up): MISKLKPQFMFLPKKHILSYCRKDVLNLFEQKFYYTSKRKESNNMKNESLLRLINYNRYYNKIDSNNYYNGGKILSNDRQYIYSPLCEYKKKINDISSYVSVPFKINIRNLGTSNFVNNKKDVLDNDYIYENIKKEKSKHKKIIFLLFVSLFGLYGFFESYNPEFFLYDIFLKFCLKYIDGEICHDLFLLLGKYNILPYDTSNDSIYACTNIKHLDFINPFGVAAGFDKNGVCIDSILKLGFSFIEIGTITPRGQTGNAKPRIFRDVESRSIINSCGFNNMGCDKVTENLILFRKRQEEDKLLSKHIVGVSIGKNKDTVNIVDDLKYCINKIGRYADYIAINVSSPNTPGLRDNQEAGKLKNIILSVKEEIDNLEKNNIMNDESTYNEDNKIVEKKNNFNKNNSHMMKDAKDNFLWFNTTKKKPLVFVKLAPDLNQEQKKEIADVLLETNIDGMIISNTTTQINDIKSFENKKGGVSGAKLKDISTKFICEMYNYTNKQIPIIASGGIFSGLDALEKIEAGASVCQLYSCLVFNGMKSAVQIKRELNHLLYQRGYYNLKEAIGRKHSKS

For `C=CCC(OC(C)=O)[C@@H]1[C@@H](N(Cc2cc3ccccc3o2)C(=O)c2ccc(-c3ccccc3)cc2)c2cc(OCCCO)ccc2N1C(=O)c1ccc(-c2ccccc2)cc1` (stereo not given in full), the z-score in [1] is 0.893; in test [2] it was 0.249; in test [3] it was 0.402; in [4] it was -0.777; in test [5] it was 3.06; in test [6] it was 0.604 (inactive). Moreover, the z-score was -0.557 in test [7]; 0.511 in test [8]; 1.15 (inactive) in [9]; 0.634 in test [10]; 0.18 (inactive) in test [11]; 1.28 (inactive) in [12]. Besides, the z-score in test [14] was 0.975 (inactive); in [15] it was 1.47 (inactive); in test [16], 1.07 (inactive); in [17] it was 0.996. In addition, the composite z-score is 0.192 (inactive) in test [13], -0.102 in test [18], -0.547 (inactive) in test [19] and -0.599 in the test with XIP peptide (Xip251-270).
Turning to `COc1ccc([Si](C)(C)[C@@H]2[C@@H](CC(=O)N3CCC[C@H]3CO)O[C@]3(C(=O)N(Cc4ccc(N5CCC5=O)cc4)c4ccccc43)[C@H]2C)cc1`, the z-score was 0.592 in test [1]; -3.27 in test [2]; -2.7 in test [3]; -4.39 in [4]; -1.56 in test [5]; 1.28 (inactive) in [6]. In addition, the z-score in test [7] is -1.18; in test [8], -1.66; in [9] it was -1.99 (inactive); in [10], -1.43; in test [11], -1.17 (inactive); in test [12], -2.01 (inactive). Moreover, the z-score in [14] was 0.613 (inactive); in test [15] it was 1.34 (inactive); in test [16], 1.2 (inactive); in [17] it was -5.16. Further, the composite z-score in test [13] was -2.42 (inactive); in test [18], -0.117; in test [19], 1.15 (inactive); with XIP peptide (Xip251-270), 0.713.
As to `CC(C)C[C@@H]1NC(=O)[C@H]2C[C@@H](C(=O)NCCCC[N+](C)(C)C)[C@@H](c3cccc(OCCO)c3)N2C1=O`, the z-score in [1] is 0.753; in test [2], -0.131; in test [3] it was 0.0808; in [4] it was -0.583; in [5], 1.22; in test [6] it was 1.37 (inactive). Moreover, the z-score in test [7] was -0.173; in test [8] it was 0.0969; in [9], -0.474 (inactive); in [10] it was 0.417; in test [11], -0.553 (inactive); in [12], 0.932 (inactive). Moreover, the z-score in [14] was -0.915 (inactive); in [15], 0.709 (inactive); in test [16], 0.569 (inactive); in [17], 0.33. Moreover, the composite z-score was -30.9 (active) in test [13], -0.0476 in [18], 1.85 (inactive) in [19] and 0.705 with XIP peptide (Xip251-270).
In the case of `COc1c(C)cc(-c2cc3c(c(CCc4ccccc4)n2)[Si](C(C)C)(C(C)C)OC3)cc1C`, the z-score in [1] is 1.27; in test [2], -0.277; in test [3], -1.5; in test [4], 0.0965; in test [5], -2.26e-05; in test [6], 0.334 (inactive). Also, the z-score was 0.667 in test [7]; 0.168 in [8]; 1.38 (inactive) in test [9]; 1.64 in test [10]; -0.966 (inactive) in test [11]; 1.93 (inactive) in test [12]. Also, the z-score in test [14] is -1.43 (inactive); in [15], 1.75 (inactive); in [16], 1.08 (inactive); in test [17] it was 1.37. Further, the composite z-score in [13] was -0.545 (inactive); in test [18], -0.172; in test [19] it was 0.461 (inactive); in the test on XIP peptide (Xip251-270), -0.436.
As to `C=C(/C(=C/C[C@H](OC(C)=O)c1cccc(OCCO)c1)c1cc(C(=O)OC)ccc1OC)C(C)C`, the z-score is 0.911 in test [1]; 0.454 in test [2]; -0.181 in [3]; 0.587 in test [4]; 1.66 in test [5]; 1.91 (inactive) in test [6]. The z-score in [7] was 0.00485; in test [8] it was 0.343; in [9], 3.57 (inactive); in test [10] it was 1.97; in [11], -1.63 (inactive); in [12], 1.92 (inactive). The z-score is -1.29 (inactive) in [14], 2.48 (inactive) in [15], 1.67 (inactive) in [16] and 1.87 in [17]. In addition, the composite z-score was -0.569 (inactive) in test [13], 0.0479 in test [18], -0.139 (inactive) in test [19] and -0.595 in the test with XIP peptide (Xip251-270).

These data come from PubChem BioAssay.
